Measured values reported in PubChem BioAssay (NCI).
The panel holds about 83,000 compounds, 20% with a hit somewhere; the sample as a whole holds those more often.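 Assay: single dose, 48 h. Readout: percent growth (0 = no net growth; negative = cell death). Active: <10.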 The source made the active and inactive calls.

Test system: MALME-3M melanoma
Assay: NCI-60 one-dose screen, 48 h (100 = growth as untreated, 0 = no growth, -100 = all killed)
Settings: 10 µM

Compound	growth
CC[C@]12C=CCN3CC[C@@]4(c5ccc(OC)cc5N(C)[C@H]4[C@@](O)(C(=O)OC)[C@@H]1OC(=O)CCCC[P+](C1CCCCC1)(C1CCCCC1)C1CCCCC1)[C@@H]32	-95.9% (active)
CC(=O)Oc1ccccc1C(=O)[Se]C(=NC(C)C)NC(C)C	-43.5% (active)
COCCOCCOCCOc1ccc(-n2cc(CCCN(CCNc3ccnc4cc(Cl)ccc34)C(=O)CCC(=O)O[C@@H]3O[C@@H]4OC5(C)CC[C@H]6[C@H](C)CC[C@@H]([C@H]3C)[C@@]46OO5)nn2)cc1	-61.2% (active)
C[C@H]1[C@@H](CC(=O)N[C@@H](Cc2coc3ccccc23)B(O)O)O[C@@H]2OC3(C)CC[C@H]4[C@H](C)CC[C@@H]1[C@@]24OO3	-60% (active)
COP(=O)(CC(F)(F)C(F)(F)F)OC	-59.1% (active)
CC12OOC(C)(OO1)C2CCC(=O)NCCNc1ccnc2cc(Cl)ccc12 (stereo not given)	89.7% (inactive)
CC[C@]12C=CCN3CC[C@@]4(c5ccc(OC)cc5N(C)[C@H]4[C@@](O)(C(=O)OC)[C@@H]1OC(=O)CCC[P+](c1ccc(C)cc1)(c1ccc(C)cc1)c1ccc(C)cc1)[C@@H]32	-94.4% (active)
CC(C)N=C([Se])NC(=O)c1ccccc1	-24.7% (active)
CC[C@]12C=CCN3CC[C@@]4(c5ccc(OC)cc5N(C)[C@H]4[C@@](O)(C(=O)OC)[C@@H]1OC(=O)CCC[P+](C1CCCCC1)(C1CCCCC1)C1CCCCC1)[C@@H]32	-96.1% (active)
CC1=C(COCCOC(=O)c2ccc(S(=O)(=O)F)cc2)C2=C(C)C3(CC3)[C@@](C)(O)C(=O)C2=C1	-78.2% (active)
CC[C@]12C=CCN3CC[C@@]4(c5ccc(OC)cc5N(C)[C@H]4[C@@](O)(C(=O)OC)[C@@H]1OC(=O)CCCC[P+](c1ccc(OC)cc1)(c1ccc(OC)cc1)c1ccc(OC)cc1)[C@@H]32	-97.2% (active)
CC1=C(CCC=NNC(N)=O)C2=C(C)C3(CC3)[C@@](C)(O)C(=O)C2=C1	-93.4% (active)
CC[C@@]12CC(C(=O)OC)=C3Nc4cc5c(cc4[C@@]34CCN(C[C@H]3O[C@H]31)[C@@H]24)[C@@H]1[C@H](O5)[C@@H](O)[C@@]2(CC)CC(C(=O)OC)=C3Nc4cc(OC)ccc4[C@@]34CCN1[C@@H]24	21% (inactive)
CCOP(=O)(CC(F)(F)C(F)(F)F)OCC	-70.4% (active)
CC1=C2C(=C[C@@](C)(COP(=O)(Oc3ccccc3)Oc3ccccc3)[C@@H]2O)C(=O)[C@@](C)(O)C12CC2	-96.7% (active)
CC(=O)Oc1ccccc1C(=O)NC([Se])=NC1CCCCC1	-6.63% (active)
C[C@H]1[C@H](OC(=O)CCC(=O)N(CCCc2cn(-c3ccc(CN4CCOCC4)cc3)nn2)CCNc2ccnc3cc(Cl)ccc23)O[C@@H]2OC3(C)CC[C@H]4[C@H](C)CC[C@@H]1[C@@]24OO3	-90% (active)
O=C(/C=C/c1ccc(Cl)cc1)c1nc2ccccc2n1Cc1ccc(F)cc1	49.9% (inactive)
CC1=C(CCC=O)C2=C(C)C3(CC3)[C@@](C)(O)C(=O)C2=C1	-96% (active)
O=C(NC([Se])=NC1CCCCC1)c1ccc2c(c1)OCO2	57.3% (inactive)
C[C@H]1[C@H](OC(=O)CCC(=O)N(CCCc2cn(-c3ccc(C#N)cc3)nn2)CCNc2ccnc3cc(Cl)ccc23)O[C@@H]2OC3(C)CC[C@H]4[C@H](C)CC[C@@H]1[C@@]24OO3	13.3% (inactive)
C[C@H]1[C@@H](Oc2ccc(-c3cn(-c4ccnc5cc(Cl)ccc45)nn3)cc2)O[C@@H]2OC3(C)CC[C@H]4[C@H](C)CC[C@@H]1[C@@]24OO3	13.7% (inactive)
COc1ccc(/C=C/C(=O)c2nc3ccccc3n2Cc2ccc(Br)cc2)cc1	73.1% (inactive)
COC(=O)CCn1c(-c2ccc(-n3cc(-c4ccc(O[C@H]5O[C@@H]6OC7(C)CC[C@H]8[C@H](C)CC[C@@H]([C@H]5C)[C@@]68OO7)cc4)nn3)cc2)nc2ccccc21	0.0576% (active)
C[C@H]1[C@H](OC(=O)CCC(=O)N(CCCc2cn(-c3ccc([N+](=O)[O-])cc3)nn2)CCNc2ccnc3cc(Cl)ccc23)O[C@@H]2OC3(C)CC[C@H]4[C@H](C)CC[C@@H]1[C@@]24OO3	47.5% (inactive)

Test system: MDA-MB-231 breast
Assay: as above
Settings: 10 µM

Compound	growth
COc1cc2cc(C(=O)N3C[C@@H](CCl)c4c3cc(OC(=O)N3CCN(C)[C@@H]5CSSC[C@@H]53)c3ccccc43)[nH]c2c(OC)c1OC	-43.2% (active)
CCOP(=O)(OCC)C(NC(C)=O)C(=O)SCCN (stereo not given)	99.2% (inactive)
COc1cc2cc(C(=O)N3C[C@@H](CCl)c4c3cc(OC(=O)N3CCN(C)[C@@H]5CSSC[C@H]53)c3ccccc43)[nH]c2c(OC)c1OC	-51.3% (active)
COc1ccc2cc([C@H](C)C(=O)[Se]CCC#N)ccc2c1	-59.9% (active)
CC12OOC(C)(OO1)C2CCC(=O)OCCNc1ccnc2cc(Cl)ccc12 (stereo not given)	91.5% (inactive)
Cc1ccc2[nH]c(=S)n(-c3ccc(F)cc3)c(=O)c2c1	93.1% (inactive)
CCOC(=O)C1=C(Nc2ccccc2)C(=O)OC12C(=O)Nc1ccccc12 (stereo not given)	104% (inactive)
CC12CCC3(CCC(=O)NCCCNc4ccnc5cc(Cl)ccc45)[C@@](C)(OO[C@]3(C)O1)O2	-23.4% (active)
CC[C@]12C=CCN3CC[C@@]4(c5ccc(OC)cc5N(C)[C@H]4[C@@](O)(C(=O)OC)[C@@H]1OC(=O)CCCC[P+](C1CCCCC1)(C1CCCCC1)C1CCCCC1)[C@@H]32	-92.8% (active)
CC(=O)Oc1ccccc1C(=O)[Se]C(=NC(C)C)NC(C)C	-50.5% (active)
COCCOCCOCCOc1ccc(-n2cc(CCCN(CCNc3ccnc4cc(Cl)ccc34)C(=O)CCC(=O)O[C@@H]3O[C@@H]4OC5(C)CC[C@H]6[C@H](C)CC[C@@H]([C@H]3C)[C@@]46OO5)nn2)cc1	73.5% (inactive)
C[C@H]1[C@@H](CC(=O)N[C@@H](Cc2coc3ccccc23)B(O)O)O[C@@H]2OC3(C)CC[C@H]4[C@H](C)CC[C@@H]1[C@@]24OO3	-92% (active)
COP(=O)(CC(F)(F)C(F)(F)F)OC	65.1% (inactive)
CC12OOC(C)(OO1)C2CCC(=O)NCCNc1ccnc2cc(Cl)ccc12 (stereo not given)	96.6% (inactive)
CC[C@]12C=CCN3CC[C@@]4(c5ccc(OC)cc5N(C)[C@H]4[C@@](O)(C(=O)OC)[C@@H]1OC(=O)CCC[P+](c1ccc(C)cc1)(c1ccc(C)cc1)c1ccc(C)cc1)[C@@H]32	-94.9% (active)
CC(C)N=C([Se])NC(=O)c1ccccc1	-48.6% (active)
CC[C@]12C=CCN3CC[C@@]4(c5ccc(OC)cc5N(C)[C@H]4[C@@](O)(C(=O)OC)[C@@H]1OC(=O)CCC[P+](C1CCCCC1)(C1CCCCC1)C1CCCCC1)[C@@H]32	-90.8% (active)
CC1=C(COCCOC(=O)c2ccc(S(=O)(=O)F)cc2)C2=C(C)C3(CC3)[C@@](C)(O)C(=O)C2=C1	-27.2% (active)
CC[C@]12C=CCN3CC[C@@]4(c5ccc(OC)cc5N(C)[C@H]4[C@@](O)(C(=O)OC)[C@@H]1OC(=O)CCCC[P+](c1ccc(OC)cc1)(c1ccc(OC)cc1)c1ccc(OC)cc1)[C@@H]32	-97.4% (active)
CC1=C(CCC=NNC(N)=O)C2=C(C)C3(CC3)[C@@](C)(O)C(=O)C2=C1	-59.7% (active)
CC[C@@]12CC(C(=O)OC)=C3Nc4cc5c(cc4[C@@]34CCN(C[C@H]3O[C@H]31)[C@@H]24)[C@@H]1[C@H](O5)[C@@H](O)[C@@]2(CC)CC(C(=O)OC)=C3Nc4cc(OC)ccc4[C@@]34CCN1[C@@H]24	18% (inactive)
CCOP(=O)(CC(F)(F)C(F)(F)F)OCC	51.1% (inactive)
CC1=C2C(=C[C@@](C)(COP(=O)(Oc3ccccc3)Oc3ccccc3)[C@@H]2O)C(=O)[C@@](C)(O)C12CC2	-79.2% (active)
C[C@H]1[C@H](OC(=O)CCC(=O)N(CCCc2cn(-c3ccc(CN4CCOCC4)cc3)nn2)CCNc2ccnc3cc(Cl)ccc23)O[C@@H]2OC3(C)CC[C@H]4[C@H](C)CC[C@@H]1[C@@]24OO3	42.5% (inactive)
CC1=C(CCC=O)C2=C(C)C3(CC3)[C@@](C)(O)C(=O)C2=C1	-99.2% (active)
O=C(NC([Se])=NC1CCCCC1)c1ccc2c(c1)OCO2	68.5% (inactive)
C[C@H]1[C@H](OC(=O)CCC(=O)N(CCCc2cn(-c3ccc(C#N)cc3)nn2)CCNc2ccnc3cc(Cl)ccc23)O[C@@H]2OC3(C)CC[C@H]4[C@H](C)CC[C@@H]1[C@@]24OO3	62.9% (inactive)
C[C@H]1[C@@H](Oc2ccc(-c3cn(-c4ccnc5cc(Cl)ccc45)nn3)cc2)O[C@@H]2OC3(C)CC[C@H]4[C@H](C)CC[C@@H]1[C@@]24OO3	49.4% (inactive)
COC(=O)CCn1c(-c2ccc(-n3cc(-c4ccc(O[C@H]5O[C@@H]6OC7(C)CC[C@H]8[C@H](C)CC[C@@H]([C@H]5C)[C@@]68OO7)cc4)nn3)cc2)nc2ccccc21	35% (inactive)
C[C@H]1[C@H](OC(=O)CCC(=O)N(CCCc2cn(-c3ccc([N+](=O)[O-])cc3)nn2)CCNc2ccnc3cc(Cl)ccc23)O[C@@H]2OC3(C)CC[C@H]4[C@H](C)CC[C@@H]1[C@@]24OO3	50.2% (inactive)
